Compound activity deposited in PubChem BioAssay by National Center for Advancing Translational Sciences (NCATS).
In the library only some 7.9% were active in any assay of this set; here they are far more common.
HT1080 IDH1KD tx – toxicity to HT-1080 IDH1 knockdown cells (counter line) | HT-1080 IDH1 knockdown viability, ATP luminescence, 48 h | AID 686971 | 360,000 compounds, 2% hits | Potency, µM (doses to about 46.1 µM), for inactives: at the highest dose activity, negative = toxicity, hits mostly cytotoxic;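 further: 0% = DMSO wells and -100% = cell-free medium wells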
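After a 2 h attachment period, IDH1KD HT-1080 cells took pin-transferred compound for 48 h at 37 °C; ATP-based luminescence after 10 min room-temperature reagent incubation reported viability.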
MCF10A rereplic – induces DNA re-replication in MCF 10a normal breast cells | AID 624296 | MCF 10A DNA re-replication, Hoechst nuclear intensity, 48 h | 350,000 compounds, 2.9% hits | Potency, µM (doses to about 46.1 µM), inactives show top-dose activity, positive = re-replication, most hits filed as activators; further: % of control where 0% means no effect; nearly all actives have a fitted effect of over 50% in size
SW480 rerep – induces DNA re-replication in SW480 colon adenocarcinoma cells; SW480 DNA re-replication, Hoechst DNA content imaging, 48 h; Potency, µM (series often up to 46.1 µM), for the others: at the highest dose re-replication activation, most hits filed as activators; 340,000 compounds, 1.8% hits; further: % of control where 0% means no effect; nearly all actives have a fitted effect of over 55% in size
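SW480 cells exposed to compounds for 48 hr at 37 C, 5% CO2, then Hoechst-stained 40 min. Nuclear DNA content imaged by fluorescence scanning (405 nm excitation, 500-530 nm emission); re-replication scored as increased high-intensity nuclei.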
HT1080NT lethal – kills 2HG-producing HT-1080-NT fibrosarcoma cells. HT-1080-NT fibrosarcoma viability, CellTiter-Glo ATP luminescence, 48 h. Potency, µM (top dose mostly 46.1 µM), for the others: top-dose activity, negative = less viability, most hits filed as cytotoxic. 360,000 compounds, 1.6% hits;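 further: NT is the 2HG producing partner of a matched IDH1 knockdown line; 0% = DMSO-treated cells and -100% = media-only wells without cells; nearly all actives have a fitted effect of over 55% in size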
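750 cells/well, RPMI + 5% FBS; 2 h settle, compound pin-transfer, 48 h at 37 degrees C. CellTiter-Glo 10 min RT, luminescence. Normalized to DMSO and media-only wells.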
KB-V1 MDR tox – kills drug-selected multidrug resistant KB-V1 cells | Potency, µM (highest dose often 46.1 µM), hits mostly cytotoxic | 400,000 compounds, 3.4% hits | KB-V1 MDR cells viability, CellTiter-Glo, 72 h; further: on the % scale 0 is the no-effect control and ±100 the full control effect; nearly all actives have a fitted effect of over 60% in size
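Cytotoxicity via CellTiter-Glo luminescence after 72 h compound exposure at 37 degrees C. Cells: drug-selected KB-V1 line, DMEM phenol-red free plus 10% FBS. Compounds tested at multiple concentrations; normalized data fitted to concentration-effect curves.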
KB-3-1 tox – kills parental KB-3-1 adenocarcinoma cells. KB-3-1 viability, CellTiter-Glo ATP luminescence, 72 h. Potency, µM (titrated, usually from 46.1 µM), usual class: cytotoxic. 400,000 compounds, 1.4% hits. AID 1347075; further: on the % scale 0 is the no-effect control and ±100 the full control effect; nearly all actives have a fitted effect of over 60% in size
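Cytotoxicity in the drug-sensitive parental line KB-3-1 was scored as loss of CellTiter-Glo luminescence following 72 h incubation with compound. Values come from curve fitting of normalized concentration-response data.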
Numbers without * were called inactive; i = inactive; ? = inconclusive; . = not tested or not shown; [ ] = dose if it differs, or a comment. The call rests on the fitted dose curve; in most records, active means well fitted curve in the direction sought with a large enough effect; inconclusive means small, poorly fitted or top-dose-only effect, or another doubt; inactive means no such curve, though single readings can be large; an effect the other way counts as inactive or inconclusive. Potency means the concentration at half of the fitted maximal effect.

SMILES | HT1080 IDH1KD tx | MCF10A rereplic | SW480 rerep | HT1080NT lethal | KB-V1 MDR tox | KB-3-1 tox
COc1ccc(Cn2cc(C(=O)c3ccc(OC)cc3)c(=O)c3cc4c(cc32)OCCO4)cc1 | . | . | . | . | i | i
Nc1c2c(nc3sc4c(c13)CCCC4)-c1ccccc1CC2 | 18µM* | ? | -6% | ? | ? | ?
Cc1ccc(N2C(=O)CN(Cc3sccc3C)C2=S)cc1C | 8% | ? | 0% | 9% | 16µM* | ?
COc1cc(C2CC(=O)c3cnc(N4CCN(Cc5ccccc5)CC4)nc3C2)cc(OC)c1OC (stereo unspecified) | -3% | 13µM* | 2.9µM* | -11% | ? | 5.8µM*
S=C(NCc1ccco1)N1CCN(c2nc(-c3ccc(Cl)cc3)cs2)CC1 | ? | 11% | 4% | ? | i | ?
O=C(NC12CC3CC(CC(C3)C1)C2)c1ccc([N+](=O)[O-])o1 | ? | 8.2µM* | ? | ? | i | 5.2µM*
Cc1cccc(Cn2c(C)c(CNC3CCCCCC3)c(C(=O)O)c2C)c1 | . | . | . | . | ? | i
CCCCN(CCCC)CCCNC(=O)c1cc(-c2ccc(Cl)s2)nc2ccccc12 | . | . | . | . | i | i
CCSc1ccccc1C(=O)N1CCCC1 | -6% | -5% | -7% | -4% | i | i
Cn1c(=O)c2c(nc(SCC(=O)NCc3ccc4c(c3)OCO4)n2Cc2ccc(Cl)cc2)n(C)c1=O | -2% | 16% | 14% | -8% | 4.1µM* | i
CCOc1ccc(OCC(O)CNC2CCN(Cc3ccccc3)CC2)cc1 (stereo unspecified) | ? | ? | ? | ? | 16µM* | ?
O=S(Cc1ccc(Br)cc1)Cc1nnc(SCc2c(F)cccc2Cl)n1-c1ccccc1 (stereo unspecified) | -24% | ? | 10% | -5% | 2.3µM* | ?
C=CCSc1nnc(C)c(/C=C/Nc2ccc(Cl)cc2)n1 | -16% | 21µM* | ? | -9% | i | i
Cc1nc(N2CCN(S(=O)(=O)c3ccccc3C#N)CC2)c2c(-c3ccccc3)csc2n1 | 9% | 25% | 9% | -2% | ? | ?
Cc1onc(-c2c(F)cccc2Cl)c1C(=O)c1ccccc1O | 26µM* | 79% | ? | ? | i | ?
O=C(N[C@@H](Cc1ccccc1)C(=O)NC1CCCCC1)c1ccco1 | 0% | 15% | 0% | -1% | 13µM* | i
Cc1cccc(/C=C/C(=O)c2ccc([N+](=O)[O-])o2)c1 | ? | 12µM* | ? | -20% | i | ?
CCOC(=O)c1cc2c(=O)n3cccc(C)c3nc2n(Cc2ccco2)c1=NC(=O)c1ccccc1 | 9% | 8.2µM* | ? | 4% | ? | i
COc1ccc(C23CC4CC(CC(C4)C2)C3)cc1C(=O)NCCN(C)C | ? | ? | ? | ? | i | i
COc1ccc(CCN2C(=O)CC(C(N)=O)SC2=Nc2ccccc2)cc1OC (stereo unspecified) | -3% | 4% | -2% | 0% | 21µM* | i
CN(CC(=O)Nc1cccc(F)c1)C(=O)C1(c2ccccc2)CC1 | 1% | 1% | ? | -2% | i | i
O=C(Nc1ccc(N2CCN(C(=O)c3ccco3)CC2)c(Cl)c1)c1cc2ccccc2o1 | 15µM* | 9.2µM* | ? | ? | i | ?
Cc1[nH]nc2c1-c1nc3ccccc3nc1C(C)(C)C2 | -22% | ? | ? | -19% | 18µM* | ?
CCN1CCN(c2cc(C)c3cc(NC(=S)N4CC(C)CC(C)C4)ccc3n2)CC1 (stereo unspecified) | 16µM* | ? | ? | ? | i | i
Cc1ccc(C(=O)NC(=S)NNC(=O)c2ccccc2O)cc1 | ? | ? | -2% | ? | i | i
SMILES | HT1080 IDH1KD tx | MCF10A rereplic | SW480 rerep | HT1080NT lethal | KB-V1 MDR tox | KB-3-1 tox
Cc1ccc(S(=O)(=O)N2CCN(c3nc(-c4cccs4)nc4nc[nH]c34)CC2)cc1 | -9% | . | . | -20% | . | .
CCN(CC)C(=O)COc1coc(CN2CCN(c3ccccc3)CC2)cc1=O | 12% | 8% | -2% | 11% | ? | i
CCOC(=O)Nc1sc2nc(C)cc(C)c2c1-n1cccc1 | -29% | 27% | -1% | -26% | 18µM* | ?
CC1(C(=O)NC2CCCC2)CCC(=O)N1CCCn1ccnc1 (stereo unspecified) | 19% | . | . | 10% | i | i
Cc1nn(Cc2ccccc2)c(C)c1CNC(=O)CN=C1NS(=O)(=O)c2ccccc21 | -1% | 7% | -2% | -19% | ? | i
O=C(COc1ccc([N+](=O)[O-])cc1Cl)NCCc1ccccc1 | 17% | -4% | 18% | 10% | 21µM* | i
NC(=O)c1cccc(-c2ccnc3c2CC(C(=O)NCc2cccc(Cl)c2)O3)c1 (stereo unspecified) | 9.2µM* | . | . | ? | i | ?
COc1ccc([C@H]2N[C@]3(CCCN(Cc4ccc(F)cc4)C3=O)[C@H]3C(=O)N(C)C(=O)[C@@H]23)cc1 | 9% | . | . | 3% | i | i
CCCCCCCCCC[n+]1ccc(/C=C/c2c[nH]c3ccccc23)c2ccccc21 | . | . | . | . | ? | 8.2µM*
CC(O)CNc1ccc(-c2nn(C)c(=O)c3ccccc23)cc1[N+](=O)[O-] (stereo unspecified) | -13% | 4% | -4% | -16% | 6.5µM* | 9.2µM*
CC1(NC(=O)Cn2cc(C(F)(F)F)ccc2=O)CCS(=O)(=O)C1 (stereo unspecified) | -3% | -4% | -3% | 2% | i | i
Nc1nc(Br)c2c(F)cccc2c1-c1ccc(Cl)cc1 | ? | 7.3µM* | 21µM* | -17%[9.24 µM] | i | i
COc1cccc(CNC(=O)CCCCCn2c(=O)[nH]c3cc(OC)c(OC)cc3c2=O)c1 | . | . | . | . | i | i
COc1cc(Nc2ccn3nccc3n2)cc(OC)c1OC | 3% | . | . | 4% | i | i
